Laboratory results as given in PubChem BioAssay (NCATS).
Records with an inconclusive call do not appear. Calls of active or inactive are those of the source. Unless noted, the call rests on the fitted dose curve; in most records, active means well fitted curve in the direction sought with a large enough effect; inconclusive means small, poorly fitted or top-dose-only effect, or another doubt; inactive means no such curve, though single readings can be large; an effect the other way counts as inactive or inconclusive.

What was measured:
[1] = target: Pyruvate kinase PKM (Homo sapiens) (UniProt P14618); test: qHTS Assay for Activators of Human Muscle Pyruvate Kinase (AID 954; active means well fitted curve in the direction sought with a large enough effect, not every such curve was filed as active)
Method in brief: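 Purified human PKM2 (0.1 nM) with 0.5 mM PEP (Km) and 0.1 mM ADP in 50 mM imidazole pH 7.2, KCl, MgCl2, 1 h at room temperature; ATP formed read by coupled luciferase luminescence. Normalized to no-enzyme/110 uM thiadiazolimine inhibition; 0.3 nM enzyme column for activation.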

[2] = target: Alpha-galactosidase (Coffea arabica) (UniProt Q42656); test: Counterscreen for Glucocerebrosidase Inhibitors: qHTS Assay for Coffee Bean alpha-Galactosidase at pH 4.5 (AID 957); further: series mostly up to about 77 µM
Method in brief: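 Green coffee bean enzyme (2 nM final) was incubated with compounds (0.7 nM to 77 uM) and 4-methylumbelliferyl alpha-D-galactopyranoside (80 uM final) in 50 mM citric acid, 0.005% Tween-20, pH 4.5, 20 min at room temperature; AC50 from Hill fits.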

[3] = Cell Viability - LYMP1-002 - Assay at 16 hr (AID 948)
Method in brief: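 ATP luminescence (CellTiter-Glo) was measured after 16 hr compound exposure at 37 C of 2500 lymphoblastoid LYMP1-002 cells per well. Concentration-response curves were fitted with the Hill equation to give AC50.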

[4] = MultiTox-Fluor Cytotoxicity Assay - LYMP1-002 - Live Cells (AID 955)
Method in brief: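 Human lymphoblastoid LYMP1-002 cells, 2500/well in complete medium, rested 5 hr at 37 C, then exposed to compounds for 16 hr at 37 C. Live-cell protease cleavage of GF-AFC read by fluorescence (Ex/Em 405/510) after 60 min at room temperature; AC50 from Hill fits.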

[5] = MultiTox-Fluor Cytotoxicity Assay - LYMP1-002 - Dead Cells (AID 960); further: nearly all actives have a fitted effect of over 60% in size
Method in brief: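 Human lymphoblastoid cells (LYMP1-002), 2500/well in complete medium, were exposed to compounds for 16 hr at 37 C. Dead-cell protease activity was read as bis-AAF-R110 fluorescence (Ex/Em 485/520), normalized to DMSO and 15 uM tetraoctylammonium bromide; AC50 from Hill fits.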

[6] = MultiTox-Fluor Cytotoxicity Assay - LYMP1-003 - Dead Cells (AID 961); further: nearly all actives have a fitted effect of over 70% in size
Method in brief: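 LYMP1-003 human lymphoblastoid cells (2500/well) exposed to compound 16 h at 37 C in complete medium; dead-cell protease read with bis-AAF-R110 fluorescence (Ex/Em 485/520) after 60 min at room temperature. Normalized to DMSO and 15 uM tetraoctylammonium bromide; AC50 from Hill fit.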

[7] = MultiTox-Fluor Cytotoxicity Assay - LYMP1-003 - Live Cells (AID 962);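 further: cytotoxic hits lower the live-cell protease signal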
Method in brief: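 LYMP1-003 human lymphoblastoid cells (2500/well) in complete medium were preincubated 5 hr at 37 C, then exposed to compounds for 16 hr at 37 C. Live-cell protease cleavage of GF-AFC read by fluorescence (Ex/Em 405/510); AC50 from Hill fits.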

[8] = Cell Viability - LYMP1-003 - Assay at 24 hr (AID 963)
Method in brief: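 Human lymphoblastoid LYMP1-003 cells (2500/well) were rested 5 hr at 37 C, then exposed to compounds in complete medium for 24 hr at 37 C. Cellular ATP was quantified by CellTiter-Glo luminescence, and AC50 values came from Hill fits of concentration-response data.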

[9] = Cell Viability - LYMP1-003 - Assay at 40 hr (AID 964); further: series mostly up to about 92 µM; nearly all actives have a fitted effect of over 60% in size
Method in brief: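 Human lymphoblastoid LYMP1-003 cells, 2500/well in complete medium, rested 5 hr at 37 C, then exposed to compounds for 40 hr at 37 C. Viability read as intracellular ATP by CellTiter-Glo luminescence; AC50 from Hill fits of concentration-response data.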

[10] = Cell Viability - LYMP2-003 (AID 965);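 further: cells exposed to compounds for 24 h before reading; nearly all actives have a fitted effect of over 50% in size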
Method in brief: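 CellTiter-Glo luminescence quantified ATP loss after 24 h compound treatment of LYMP2-003 lymphoblastoid cells at 37 C. Titration series were fitted with the standard Hill equation to give AC50.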

[11] = Cell Viability - LYMP2-004 (AID 966); further: nearly all actives have a fitted effect of over 65% in size
Method in brief: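 Human lymphoblastoid cells (2500/well) in complete medium were treated with compounds for 24 hr at 37 C, then intracellular ATP was measured by CellTiter-Glo luminescence. AC50 values came from Hill-equation fits of concentration-response data.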

[12] = Cell Viability - LYMP2-005 (AID 967); further: series mostly up to about 92 µM
Method in brief: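 LYMP2-005 human lymphoblastoid cells (2500/well) were treated with compounds for 24 h at 37 C. Intracellular ATP was then measured by CellTiter-Glo luminescence after 30 min at room temperature. AC50 values came from Hill-equation fits of qHTS concentration-response data.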

[13] = Cell Viability - LYMP2-009 (AID 968); further: series mostly up to about 92 µM; nearly all actives have a fitted effect of over 55% in size
[14] = Cell Viability - LYMP2-011 (AID 969); further: nearly all actives have a fitted effect of over 60% in size
Method in brief: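 Human lymphoblastoid cells (2500/well) were plated in complete medium, preincubated 5 hr at 37 C, then exposed to compounds for 24 hr at 37 C. Intracellular ATP was read by CellTiter-Glo luminescence, and AC50 came from Hill-equation concentration-response fits.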

[15] = Cell Viability - LYMP2-013 (AID 970); further: series mostly up to about 92 µM; nearly all actives have a fitted effect of over 55% in size
Method in brief: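 Human lymphoblastoid cells, 2500/well, were preincubated 5 hr at 37 C, then treated with compounds for 24 hr at 37 C in complete medium. Intracellular ATP was read by CellTiter-Glo luminescence; AC50 from Hill-equation fits of concentration-response data.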

[16] = Cell Viability - LYMP2-015 (AID 971); further: nearly all actives have a fitted effect of over 55% in size
Method in brief: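 Human lymphoblastoid cells (2500/well) in complete medium were preincubated 5 hr at 37 C, then compound-treated 24 hr at 37 C. Intracellular ATP was read by CellTiter-Glo luminescence after 30 min at room temperature; AC50 came from Hill-equation concentration-response fits.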

[17] = Cell Viability - LYMP2-017 (AID 972); further: series mostly up to about 92 µM; nearly all actives have a fitted effect of over 55% in size
Method in brief: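 Human lymphoblastoid cells (2500/well) were seeded in complete medium, held 5 hr at 37 C, then exposed to compounds for 24 hr at 37 C. Intracellular ATP was read by CellTiter-Glo luminescence after 30 min at room temperature, with AC50 values from Hill-equation fits.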

[18] = Cell Viability - LYMP2-021 (AID 974)
Method in brief: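 Human lymphoblastoid cells (2500/well) were preincubated 5 hr at 37 C, then exposed to compounds for 24 hr at 37 C in complete medium. Intracellular ATP was read by CellTiter-Glo luminescence; AC50 came from Hill-equation fits of concentration-response data.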

[19] = Cell Viability - LYMP2-023 (AID 975)
Method in brief: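 Human lymphoblastoid cells (2500/well) were preincubated 5 hr at 37 C, then exposed to compounds for 24 hr at 37 C in complete medium. Cellular ATP was read by CellTiter-Glo luminescence, and AC50 came from Hill-equation fits.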

Measured: Potency

Pyruvate kinase PKM (Homo sapiens), sequence (P14618 whole entry, looked up): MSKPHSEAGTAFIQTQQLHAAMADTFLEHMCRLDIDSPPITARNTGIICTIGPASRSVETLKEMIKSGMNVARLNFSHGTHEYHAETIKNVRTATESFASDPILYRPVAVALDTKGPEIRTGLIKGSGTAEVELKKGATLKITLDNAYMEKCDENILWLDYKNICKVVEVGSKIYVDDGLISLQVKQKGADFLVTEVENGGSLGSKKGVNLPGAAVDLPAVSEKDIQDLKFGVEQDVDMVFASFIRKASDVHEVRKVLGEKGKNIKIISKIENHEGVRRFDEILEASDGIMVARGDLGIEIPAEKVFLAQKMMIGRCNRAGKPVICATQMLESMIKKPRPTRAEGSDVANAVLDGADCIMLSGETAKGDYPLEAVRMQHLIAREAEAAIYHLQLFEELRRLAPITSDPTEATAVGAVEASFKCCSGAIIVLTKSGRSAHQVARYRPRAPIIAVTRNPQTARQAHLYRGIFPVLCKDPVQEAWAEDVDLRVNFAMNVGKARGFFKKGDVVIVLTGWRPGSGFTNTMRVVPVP
Alpha-galactosidase (Coffea arabica), sequence (Q42656 whole entry, looked up): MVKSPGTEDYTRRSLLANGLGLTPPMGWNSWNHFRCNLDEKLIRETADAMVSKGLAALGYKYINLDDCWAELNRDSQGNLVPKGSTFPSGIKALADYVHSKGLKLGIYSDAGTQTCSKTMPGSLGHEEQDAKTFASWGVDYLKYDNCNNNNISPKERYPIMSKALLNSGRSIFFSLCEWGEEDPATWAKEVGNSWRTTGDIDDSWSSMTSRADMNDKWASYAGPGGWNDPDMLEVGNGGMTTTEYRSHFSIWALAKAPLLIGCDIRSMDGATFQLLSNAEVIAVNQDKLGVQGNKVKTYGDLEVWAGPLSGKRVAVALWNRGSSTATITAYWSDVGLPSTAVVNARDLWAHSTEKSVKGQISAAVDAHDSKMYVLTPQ

N#CC(C#N)=Cc1ccc(O)c(O)c1
inactive: [1]

Cc1cccc(C)c1NC1=NCCCS1
inactive: [1] | [2]

NCC1(CC(=O)O)CCCCC1
inactive: [1] | [2]

CCOP(=S)(OCC)Oc1cc(C)nc(C(C)C)n1
not listed: [1] | [2]
inactive: all other assays above

Fc1ccc(C(OCCN2CCN(CCCc3ccccc3)CC2)c2ccc(F)cc2)cc1
inactive: [1] | [2]

Oc1ccc(Cl)cc1Cc1ccccc1
not listed: [1] | [2]
inactive: all other assays above

CNCC(O)c1ccc(O)cc1 (configuration not stated)
not listed: [5]
inactive: all other assays above

c1ccc2c(c1)Nc1ccccc1S2
not listed: [1] | [2]
inactive: all other assays above

N[C@@H]1C[C@H]1c1ccccc1
inactive: [1] | [2]

NCC(CC(=O)O)c1ccc(Cl)cc1 (configuration not stated)
inactive: [1] | [2]

CC(=O)[C@H]1CC[C@H]2[C@@H]3CC[C@H]4C[C@H](O)CC[C@]4(C)[C@H]3C(=O)C[C@]12C
inactive: [1] | [2]

Cc1ccc(S(=O)(=O)N[C@@H](CCCCN)C(=O)CCl)cc1
inactive: [1] | [2]

CCn1cc(C(=O)O)c(=O)c2ccc(C)nc21
inactive: [1] | [2]

COc1ccccc1N1CCNCC1
inactive: [1] | [2]

NCC(O)c1ccc(O)cc1 (configuration not stated)
not listed: [1] | [2]
inactive: all other assays above

Clc1cccc(N2CCNCC2)c1
inactive: [1] | [2]
